Our source for the growth inhibition values is PubChem BioAssay (NCI).

Compounds without any hit were thinned out: in the full panel of roughly 79,000, 15% have a hit. Unmarked numbers belong to inactive results. Calls of active or inactive are those of the source. No stated cut-off is given here; in the data, active means growth inhibition above about 70%; inactive means the rest.

The nature of experiment [1]: NCI Yeast Anticancer Drug Screen. Data for the rad50 strain (AID 155).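 Further: 0% = growth of vehicle-only cultures of the same strain.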 As to conditions: S. cerevisiae rad50 strain growth inhibition, hits give high values. The gist of the method: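 Genetically altered yeast (DNA repair pathway); compound treatment; growth inhibition vs vehicle ctrl.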
Experiment [2] can be described thus: NCI Yeast Anticancer Drug Screen. Data for the mec2-1 strain (AID 157). As to conditions: S. cerevisiae mec2-1 strain, hits give high values. The gist of the method:
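Compounds were applied to mec2-1 yeast cells. Their growth was then compared with that of vehicle-treated cultures to give growth inhibition.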

Experiment [3] is described as follows: NCI Yeast Anticancer Drug Screen. Data for the sgs1 mgt1 strain (AID 161).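 Further: 0% = growth of cultures given vehicle only.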 As to conditions: S. cerevisiae sgs1 mgt1 strain, hits give high values. In short, it runs like this:
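Compounds are added to genetically altered yeast, and growth is compared with cultures given vehicle alone to give percent inhibition.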

Experiment [4] in a line: NCI Yeast Anticancer Drug Screen. Data for the cln2 rad14 strain (AID 165).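 Further: 0% = growth equal to vehicle treated cultures.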 Conditions: S. cerevisiae cln2 rad14 strain, hits give high values. In short, it runs like this:
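Strain: cln2 rad14 yeast, altered in cell cycle control and DNA damage repair. Read-out: growth inhibition vs vehicle.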

Experiment [5] is described as follows: NCI Yeast Anticancer Drug Screen. Data for the bub3 strain (AID 167). Conditions: S. cerevisiae bub3 mutant strain, hits give high values. In short, it runs like this:
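Yeast carrying a defined mutation is treated with each compound, and growth is compared with that of vehicle-exposed cells to give inhibition.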

The nature of experiment [6]: NCI Yeast Anticancer Drug Screen. Data for the mlh1 rad18 strain (AID 175). As to conditions: S. cerevisiae mlh1 rad18 strain growth inhibition, hits give high values. The gist of the method: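 A repair-deficient yeast strain is exposed to test compound, and growth is scored relative to vehicle-treated controls.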
[7] abbreviates: at 5.0 µM (retest, dose inferred, filed as 0.5).
The mark [8] stands for this setting: at 50.0 µM (retest, dose inferred, filed as 5.0).

Take `CC1([N+](=O)[O-])C(=O)C2(N3CCOCC3)CCCC2C1c1ccccc1` (configuration not stated): the growth inhibition was -9% in experiment [1] (setting [7]); 75% (active) in experiment [1] (setting [8]); -2% in experiment [1] (at 50.0 µM); -7% in experiment [2] (setting [7]); 99% (active) in experiment [2] (setting [8]); -0.3% in experiment [2] (at 50.0 µM). The growth inhibition in experiment [3] (setting [7]) was -1%; in experiment [3] (setting [8]) it was 90% (active); in experiment [3] (at 50.0 µM) it was 4.95%; in experiment [4] (setting [7]) it was 1%; in experiment [4] (setting [8]), 40%; in experiment [4] (at 50.0 µM), -7.7%. Moreover, the growth inhibition in experiment [5] (setting [7]) is -12%; in experiment [5] (setting [8]) it was 98% (active); in experiment [5] (at 50.0 µM), -5.2%; in experiment [6] (setting [7]), 10%; in experiment [6] (setting [8]) it was 96% (active); in experiment [6] (at 50.0 µM) it was 7.65%.

As to `COc1ccc2c(c1)Cc1cc(NC(=O)N(CCCl)N=O)ccc1-2`, the growth inhibition was -2% in experiment [1] (setting [7]); 85% (active) in experiment [1] (setting [8]); 90.2% (active) in experiment [1] (at 50.0 µM); 2% in experiment [2] (setting [7]); 88% (active) in experiment [2] (setting [8]); 55.9% in experiment [2] (at 50.0 µM). Further, the growth inhibition is 3% in experiment [3] (setting [7]); 77% (active) in experiment [3] (setting [8]); 89.2% (active) in experiment [3] (at 50.0 µM); -5% in experiment [4] (setting [7]); 49% in experiment [4] (setting [8]); -0.85% in experiment [4] (at 50.0 µM). The growth inhibition in experiment [5] (setting [7]) is -11%; in experiment [5] (setting [8]), 41%; in experiment [5] (at 50.0 µM) it was 22.9%; in experiment [6] (setting [7]) it was 28%; in experiment [6] (setting [8]), 94% (active); in experiment [6] (at 50.0 µM), 95.6% (active).

Consider `O=C(O)/C=C/C(=O)Nc1cc2c(cc1Br)-c1ccccc1C2Br` (configuration not stated), for which the growth inhibition in experiment [1] (setting [7]) was 8%; in experiment [1] (setting [8]), 77% (active); in experiment [1] (at 50.0 µM), 9.15%; in experiment [2] (setting [7]), 1%; in experiment [2] (setting [8]), 38%; in experiment [2] (at 50.0 µM), 40.9%. Moreover, the growth inhibition in experiment [3] (setting [7]) was 3%; in experiment [3] (setting [8]), 69%; in experiment [3] (at 50.0 µM), 7.45%; in experiment [4] (setting [7]) it was -1%; in experiment [4] (setting [8]), 27%; in experiment [4] (at 50.0 µM) it was 38.1%. In addition, the growth inhibition in experiment [5] (setting [7]) was -12%; in experiment [5] (setting [8]), 71% (active); in experiment [5] (at 50.0 µM) it was -3.8%; in experiment [6] (setting [7]), 4%; in experiment [6] (setting [8]), 81% (active); in experiment [6] (at 50.0 µM), 11.2%.

Take `CN=C(NC1CCCCC1)c1ccc(NC(=O)c2ccc(C(=O)Nc3ccc(C(=NC)NC4CCCCC4)cc3)cc2)cc1`: the growth inhibition was 0% in experiment [1] (setting [7]); 81% (active) in experiment [1] (setting [8]); 69.5% in experiment [1] (at 50.0 µM); 2% in experiment [2] (setting [7]); 59% in experiment [2] (setting [8]); 24% in experiment [2] (at 50.0 µM). In addition, the growth inhibition in experiment [3] (setting [7]) was 6%; in experiment [3] (setting [8]) it was 96% (active); in experiment [3] (at 50.0 µM), 85.5% (active); in experiment [4] (setting [7]), 6%; in experiment [4] (setting [8]) it was 65%; in experiment [4] (at 50.0 µM), 92% (active). The growth inhibition is -1% in experiment [5] (setting [7]); 74% (active) in experiment [5] (setting [8]); 33.7% in experiment [5] (at 50.0 µM); -1% in experiment [6] (setting [7]); 99% (active) in experiment [6] (setting [8]); 94.8% (active) in experiment [6] (at 50.0 µM).

In the case of `CCc1ccc(C(=O)O)cc1`, the growth inhibition was -2% in experiment [1] (setting [7]); -2% in experiment [1] (setting [8]); 2.7% in experiment [1] (at 50.0 µM); -2% in experiment [2] (setting [7]); -2% in experiment [2] (setting [8]); -11.9% in experiment [2] (at 50.0 µM). Further, the growth inhibition in experiment [3] (setting [7]) is -1%; in experiment [3] (setting [8]), 0%; in experiment [3] (at 50.0 µM) it was -1.1%; in experiment [4] (setting [7]), -5%; in experiment [4] (setting [8]) it was -17%; in experiment [4] (at 50.0 µM), 76.7% (active). For the same compound, the growth inhibition in experiment [5] (setting [7]) was -6%; in experiment [5] (setting [8]) it was 2%; in experiment [5] (at 50.0 µM) it was -15.2%; in experiment [6] (setting [7]), -5%; in experiment [6] (setting [8]), -3%; in experiment [6] (at 50.0 µM) it was 10%.

For the compound `S=C1NCCNC(=S)SS1`, the growth inhibition in experiment [1] (setting [7]) was 40%; in experiment [1] (setting [8]), 97% (active); in experiment [1] (at 50.0 µM), 93% (active); in experiment [2] (setting [7]), 8%; in experiment [2] (setting [8]) it was 99% (active); in experiment [2] (at 50.0 µM), 77.6% (active). The growth inhibition in experiment [3] (setting [7]) was 15%; in experiment [3] (setting [8]) it was 97% (active); in experiment [3] (at 50.0 µM) it was 48.5%; in experiment [4] (setting [7]), 7%; in experiment [4] (setting [8]) it was 98% (active); in experiment [4] (at 50.0 µM), 20.2%. Moreover, the growth inhibition in experiment [5] (setting [7]) is 10%; in experiment [5] (setting [8]), 99% (active); in experiment [5] (at 50.0 µM) it was 98.8% (active); in experiment [6] (setting [7]) it was 14%; in experiment [6] (setting [8]), 99% (active); in experiment [6] (at 50.0 µM) it was 44.5%.

Consider `O=c1ccc2nc3ccccc3sc-2c1`, for which the growth inhibition in experiment [1] (setting [7]) is -13%; in experiment [1] (setting [8]), 98% (active); in experiment [1] (at 50.0 µM) it was 95.4% (active); in experiment [2] (setting [7]), 22%; in experiment [2] (setting [8]) it was 98% (active); in experiment [2] (at 50.0 µM) it was 8.1%. For the same compound, the growth inhibition was 5% in experiment [3] (setting [7]); 98% (active) in experiment [3] (setting [8]); 76.8% (active) in experiment [3] (at 50.0 µM); -6% in experiment [4] (setting [7]); 98% (active) in experiment [4] (setting [8]); 49.8% in experiment [4] (at 50.0 µM). Moreover, the growth inhibition in experiment [5] (setting [7]) is 7%; in experiment [5] (setting [8]), 98% (active); in experiment [5] (at 50.0 µM), 92.1% (active); in experiment [6] (setting [7]), 4%; in experiment [6] (setting [8]), 98% (active); in experiment [6] (at 50.0 µM), 95.5% (active).

Turning to `Nc1nc(N)c2nc(Sc3ccc(F)cc3)c(N)nc2n1`, the growth inhibition was -2% in experiment [1] (setting [7]); 37% in experiment [1] (setting [8]); 42.7% in experiment [1] (at 50.0 µM); -1% in experiment [2] (setting [7]); -4% in experiment [2] (setting [8]); 39.2% in experiment [2] (at 50.0 µM). Further, the growth inhibition is -1% in experiment [3] (setting [7]); 40% in experiment [3] (setting [8]); 51.6% in experiment [3] (at 50.0 µM); 2% in experiment [4] (setting [7]); 24% in experiment [4] (setting [8]); 10.3% in experiment [4] (at 50.0 µM). Further, the growth inhibition is -1% in experiment [5] (setting [7]); 26% in experiment [5] (setting [8]); 40.9% in experiment [5] (at 50.0 µM); 0% in experiment [6] (setting [7]); 58% in experiment [6] (setting [8]); 75.1% (active) in experiment [6] (at 50.0 µM).

As to `Cc1ccc(Nc2nc(C)c(C(=O)C/C(=N\NC(N)=S)C(=O)Nc3ccc(Cl)cc3C)s2)cc1`, the growth inhibition in experiment [1] (setting [7]) is -6%; in experiment [1] (setting [8]), 19%; in experiment [1] (at 50.0 µM), 71.5% (active); in experiment [2] (setting [7]), -12%; in experiment [2] (setting [8]), -3%; in experiment [2] (at 50.0 µM) it was 17.2%. Moreover, the growth inhibition was -3% in experiment [3] (setting [7]); 11% in experiment [3] (setting [8]); 82.3% (active) in experiment [3] (at 50.0 µM); -8% in experiment [4] (setting [7]); 10% in experiment [4] (setting [8]); 34.6% in experiment [4] (at 50.0 µM). For the same compound, the growth inhibition in experiment [5] (setting [7]) was -19%; in experiment [5] (setting [8]) it was 5%; in experiment [5] (at 50.0 µM) it was 33%; in experiment [6] (setting [7]), 12%; in experiment [6] (setting [8]), -9%; in experiment [6] (at 50.0 µM), 57.1%.
